This is one part of a sample in which hits are shown more often than they occur.
FBPA Giardia inh: inhibitors of Giardia lamblia fructose-1,6-bisphosphate aldolase; Potency, µM (doses to about 59.6 µM), inactives show at the top dose activity, negative = inhibition, hits mostly inhibitors; A8B2U2; hit rate 0.71% among 290,000; purified Giardia FBPA; note: potency is the fitted concentration of half-maximal effect; % is set by controls: 0 for no effect and ±100 for the full control effect; nearly all actives have a fitted effect of over 55% in size
Target sequence (A8B2U2 whole entry, looked up): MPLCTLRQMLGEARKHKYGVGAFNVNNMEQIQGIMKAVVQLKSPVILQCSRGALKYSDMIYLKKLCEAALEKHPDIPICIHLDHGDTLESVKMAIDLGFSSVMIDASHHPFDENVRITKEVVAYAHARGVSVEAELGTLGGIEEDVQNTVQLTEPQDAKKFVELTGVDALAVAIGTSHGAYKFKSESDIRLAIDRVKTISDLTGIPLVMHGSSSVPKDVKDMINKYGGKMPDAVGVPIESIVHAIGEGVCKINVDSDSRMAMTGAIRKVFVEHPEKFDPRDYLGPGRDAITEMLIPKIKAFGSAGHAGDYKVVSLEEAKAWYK
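40 nM FBPA preincubated 10 min at RT with compound (up to 57.5 uM final), then substrate plus GAPDH/TPI/NAD/arsenate coupling and diaphorase/resazurin added. Fluorescence read after 20 min at RT, 525/598 nm.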
LmPK inh: LmPK (Leishmania mexicana) enzyme inhibition; Q27686; purified LmPK, Kinase-Glo ATP luminescence, 1 h; Potency, µM (titrated, usually from 57.5 µM), for the others: at the top dose activity change, negative = inhibition, most hits filed as inhibitors; hit rate 0.37% among 290,000; note: potency is the fitted concentration of half-maximal effect; % is set by controls: 0 for no effect and ±100 for the full control effect
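0.1 nM LmPK, 0.5 mM PEP, 0.1 mM ADP; 50 mM imidazole pH 7.2, 7 mM MgCl2, 50 mM KCl; 1 h RT. Kinase-Glo luminescence readout, normalized to no-enzyme (full inhibition) and uninhibited wells.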
TbPYK inhibitor: T. brucei pyruvate kinase inhibition; Q57TT1; TbPYK enzyme, Kinase-Glo Plus ATP luminescence, 45 min; Potency, µM (series often up to 76.8 µM), for inactives: top-dose activity, negative = inhibition, usual class: inhibitors; hit rate 0.12% among 410,000; note: potency is the fitted concentration of half-maximal effect; % is set by controls: 0 for no effect and ±100 for the full control effect; nearly all actives have a fitted effect of over 50% in size
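In this concentration-response screen, enzyme-free wells defined baseline while DMSO plates tracked drift. Each reaction combined TbPYK, substrate, compound and 130 uM ADP for 45 min at room temperature. Kinase-Glo Plus luminescence gave the signal.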
CHX counter: counter-screen hit for Shiga toxin inhibitors, cycloheximide; AID 2314; hit rate 12% among 300,000; cell reporter, cycloheximide protein synthesis inhibition counterscreen; max response, %; in the data active = max response mostly above about 13%, no sharp cut-off; inactive = mostly below about 14%; note: read at 38.3 µM for the half of the compounds with a filed dose; 0% is about no effect
RE007 growth inh: less growth of the S. pombe RE007 Vpr strain; Potency, µM (series often up to 92.2 µM), inactives show at the highest dose activity change, negative = less growth, usual class: inhibitors; S. pombe RE007 Vpr strain, BacTiter-Glo ATP luminescence, 24 h; hit rate 0.21% among 360,000; active = well fitted falling curve with a large enough effect; inconclusive = small, poorly fitted or top-dose-only effect; inactive = no such curve, though single readings can be large or run the other way; note: potency is the fitted concentration of half-maximal effect; % is set by controls: 0 for no effect and ±100 for the full control effect; nearly all actives have a fitted effect of over 50% in size
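Fission yeast strain RE007, carrying one chromosomally integrated HIV-1 vpr copy, was seeded at OD 0.01 in PMG+AL medium with 23 nL pinned compound. After 24 h at 30 °C and 99% humidity, viability was read by BacTiter-Glo luminescence.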
Shiga toxin inh: inhibitors of Shiga toxin in Vero cells. Vero cells, Shiga toxin protein synthesis inhibition reporter. inhibition, % at 38.7 µM. hit rate 9.2% among 290,000. AID 2315; in the data active = inhibition mostly above about 28%, no sharp cut-off; inactive = mostly below about 43%; note: 0% is about no effect
Active calls of the source: *; ? = inconclusive; . = no result shown; [ ] = remark or other dose. Unless noted, calls come from the whole dose curve; as a rule, active = well fitted curve in the direction sought with a large enough effect; inconclusive = small, poorly fitted or top-dose-only effect, or another doubt; inactive = no such curve, though single readings can be large; an effect the other way counts as inactive or inconclusive.

SMILES	FBPA Giardia inh	LmPK inh	TbPYK inhibitor	CHX counter	RE007 growth inh	Shiga toxin inh
O=C(Nc1ccccc1F)Nc1cccc2ccc(O)cc12	?	-16.3%	0.0%	46.2*	.	102.0*
COc1cc(C(=S)N2CCCC2)ccc1OCc1ccc(C)cc1	-5.8%	-1.7%	-3.8%	69.2*	-10.2%	81.5*
O=C(O)c1ccccc1Nc1ccc([N+](=O)[O-])cc1	11.0%	-20.9%	-9.8%	26.9*	-14.1%	32.0
COCC(C)n1c(C)cc(C(=O)Cn2nc(C(=O)O)c3ccccc3c2=O)c1C (centres undefined)	-6.1%	1.2%	-6.3%	27.8	4.7%	54.6*
O=C1C2C3C=CC(CC3)C2C(=O)N1/N=C/c1ccco1 (centres undefined)	0.3%	11.7%	1.7%	16.5*	-3.8%	25.9
CCCCOc1ccc(C2c3c(oc4ccc(C)cc4c3=O)C(=O)N2CCCN(C)C)cc1OCC (centres undefined)	.	.	2.9%	.	.	.
O=C(N/N=C/C(Cl)=C/c1ccccc1)c1ccncc1	0.1%	-3.8%	-5.1%	13.5	-15.2%	3.0
Cc1cc2c(NCCc3ccccc3)ncnc2s1	?	1.5%	0.2%	24.8*	-15.6%	64.7*
COc1ccc2[nH]cc(CCNc3ncnc4ccc(-c5c(C)noc5C)cc34)c2c1	5.3%	.	.	.	.	.
CCc1c(C)nc(SCc2nc(-c3ccccc3)no2)[nH]c1=O	.	.	-10.2%	.	.	.
CCc1ccc(OCC(=O)NCCOc2ccccc2)cc1	1.4%	6.9%	-1.3%	27.3*	-10.8%	65.5
O=C(O)c1cc(N/N=C/c2cccs2)ccc1Cl	-3.4%	-4.1%	.	49.2*	.	94.7*
Cc1ccc(C#N)c(SCc2nnc(-c3ccc(Cl)cc3)o2)n1	2.9%	1.7%	-8.7%	77.6*	1.4%	127.9*
N/C(=N\OC(=O)c1ccco1)c1ccccn1	-4.1%	12.6µM*	?	44.0*	-7.2%	94.6*
CCOC(=O)N=Nc1c(O)n(C)c2ccccc12	-1.4%	0.6%	-3.7%	9.9	-7.8%	25.6
Nc1nc(Nc2ccccc2F)nc(NCc2ccco2)c1[N+](=O)[O-]	-4.5%	3.2%	-0.2%	39.0*	11.7%	49.4*
Cc1cccn2c(=O)c3cc(C(=O)NC(C)C)n(C)c3nc12	.	.	-0.6%	.	.	.
CN(C)c1ccc(C(=O)c2ccc(N(C)C)c(N)c2)cc1N	4.0%	1.5%	2.5%	28.2*	4.1%	74.7
CCOC(=O)CCCNC(=O)N1CCc2nc(COc3ccccc3)c3c(c2C1)CO[C@@H](C)C3	1.5%[12.9 µM]	-4.9%[11.5 µM]	.	.	.	.
COc1ccc(NC(=O)Nc2ccc(Br)c(C)c2)cc1	-1.8%	-0.1%	2.8%	10.9	-5.2%	30.6*
O=C(/C=C/c1ccccc1)NC(=O)c1ccccc1O	10.6%	-5.7%	-2.7%	28.4*	?	50.9*
Cc1cc(NC(=O)c2ccc3nc(-c4ccccc4)c(-c4ccccc4)nc3c2)no1	0.1%	-2.6%	-2.6%	1.1	4.1%	-8.7
CCOC(=O)c1cc(C(=O)OCC)c2cccc(C)n2c1=O	-3.9%	-0.7%	-2.4%	-2.9	1.2%	-17.3
COc1cc(/C=C/C(=O)c2ccc3c(c2)OCCO3)cc(OC)c1OC	3.6%	-0.9%	-0.5%	-1.0	0.3%	4.3
CC(=O)c1ccc(N2CCN(C(=O)c3ccc(Cn4c(=S)[nH]c5ccc(N6CCOCC6)cc5c4=O)cc3)CC2)cc1	0.4%	5.1%	2.5%	15.5	9.8%	59.2*
SMILES	FBPA Giardia inh	LmPK inh	TbPYK inhibitor	CHX counter	RE007 growth inh	Shiga toxin inh
O=C(Nc1ccccc1)O[C@@H]1C[C@H]2CCC(=O)N3CC[C@@H](C1)[C@@H]23	8.7%	-5.4%	.	31.1*	.	38.2*
CN1CCN(c2ncc3nc(-c4cc(F)cc(F)c4)c(=O)n(CCc4ccccc4)c3n2)CC1	-0.5%	.	.	.	.	.
COc1ccc(C2/C=C\CN(S(=O)(=O)c3ccc(C)cc3)C(Cc3ccccc3)C(=O)N2Cc2ccc(F)cc2)cc1 (centres undefined)	-3.1%	.	.	8.8	.	-6.4
O=C(NCCc1ccc(Cl)cc1)c1ccc2nccnc2c1	.	-1.1%	2.2%	52.2*	-2.3%	67.0*
CC(C)CO/N=C1/C[C@@H](O)[C@@H](O)[C@@H]2[C@@H]3C(=O)N(C(C)(C)C)C(=O)[C@H]3CC[C@H]12	5.2%[12.9 µM]	.	.	.	.	.
Clc1cc(Cl)c(OCc2nc(-c3ccccn3)no2)cc1Cl	4.8%	-0.1%	0.0%	47.4*	-0.5%	125.4*
Cc1ccc2nc(-c3cccnc3)oc2c1	-2.1%	?	-3.8%	47.5*	-15.2%	130.8*
O=C(NCC1CCCO1)c1nn2cccnc2c1Cl (centres undefined)	0.2%	5.2%	-3.4%	24.0*	-12.0%	28.5*
Cc1ccc(S(=O)(=O)/N=C(/Nc2ccc([N+](=O)[O-])cc2)c2ccccc2)cc1	5.9%	4.6%	6.0%	5.4	-4.0%	-7.4
CC1CCCC/C1=N\NC(=S)NCCc1ccccc1 (centres undefined)	-13.9%	-12.4%	-0.2%	44.1*	2.7%	97.6*
CS/C(N)=N/N=C/c1cc(Br)cc(Br)c1O	5.4%	-5.6%	3.8%	16.9*	-29.7%	64.7*
CCn1cc(Br)c(-c2nc3ccccc3c(=O)n2N)n1	1.8%	0.7%	-4.4%	27.3*	1.5%	75.4*
COc1ccc(C2CC(=O)c3cc(-c4nc(-c5ccc(Cl)cc5)cs4)c(=O)[nH]c3C2)cc1OC (centres undefined)	.	.	-1.2%	.	.	.
CC(=O)N1c2ccccc2CC1C(=O)NCc1cccc(Cl)c1 (centres undefined)	.	.	-5.6%	.	.	.
O=C(O)c1ccc(S(=O)(=O)N2CCCc3ccccc32)cc1	11.4%	1.7%	1.5%	-0.9	11.1%	-2.4
Cc1ccccc1NC(=O)CSc1nc(=O)n(CCN2CCOCC2)c2c1CCC2	.	.	2.8%	.	.	.
Cc1ccc(C)c(OCC(=O)NC2CCCCCC2)c1	.	-7.3%	-1.8%	27.0*	3.8%	10.7
C/C(Cn1nnc([N+](=O)[O-])n1)=N\NC(=O)c1ccc(Cl)c(Cl)c1	?	0.0%	1.5%	-1.3	-15.8%	-16.8
COc1ccc(NC(=O)N2CCCC3(CCN(S(=O)(=O)c4ccccc4)CC3)C2)cc1	-17.6%	.	0.8%	.	.	.
O=C(O)c1ccc(COc2ccc3ccccc3c2)o1	?	-17.8%	-3.2%	42.3*	-4.2%	93.8*
CCN(CC)c1ccc(/C=N/N=C(N)N)c(O)c1	-14.4%	-1.5%	-7.3%	-2.1	-8.3%	-21.7
Cc1c(C(=O)OC(C)C)[nH]c2c1C(=O)CC(C)(C)C2	-1.7%	3.9%	-5.5%	11.3*	4.8%	-2.1
COc1ccc(-c2nc(SCC(=O)NC3CCCCC3)n[nH]2)cc1	.	-6.4%	-3.3%	23.6*	-7.9%	20.3
Nc1ccc(Oc2cc(N)cc(Oc3ccccc3)c2)cc1	2.7%	1.3%	-5.1%	43.6*	-28.3%	67.7*
O=C(COCc1cc(-c2ccc(F)cc2)on1)Nc1cc(F)ccc1F	.	.	3.2%	.	.	.
CCCCn1c(SCC(=O)c2ccc3c(c2)OCCO3)nnc1-c1ccco1	-7.2%	3.6%	?	-2.5	3.1%	14.9
CCc1ccc(NC(=O)c2n[nH]c(=O)c3ccccc23)cc1	6.8%	5.4%	-8.7%	36.0*	0.2%	79.4*
COc1ccc(OC)c(CCNC(=O)c2c(C)oc3ncn(CC(C)C)c(=O)c23)c1	.	.	3.8%	.	.	.
O=C(NCCOc1ccc(Cl)cc1)c1ccc2ccccc2n1	-6.2%	3.5%	-2.6%	9.3*	-18.5%	33.1

Screening results from PubChem BioAssay.
